# PubChem BioAssay (NCATS)
# Records with an inconclusive call do not appear. Where a call stands in place of a potency, no number is given. A number with no mark means an inactive call. Active and inactive are the calls of the source. Unless noted, the call rests on the fitted dose curve; in most records, active means well fitted curve in the direction sought with a large enough effect; inconclusive means small, poorly fitted or top-dose-only effect, or another doubt; inactive means no such curve, though single readings can be large; an effect the other way counts as inactive or inconclusive.
# Experiments:
# [1] = qHTS for Inhibitors of Plasmodium falciparum (7G8) proliferation (AID 504316); further: nearly all actives have a fitted effect of over 65% in size; further: potency means the concentration at half of the fitted maximal effect
# How it was run: (§1)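 Erythrocytes infected with P. falciparum line (0.3% parasitemia, 2.5% hematocrit final) incubated with compounds 72 h at 37 °C, 5% CO2; SYBR Green lysis buffer added, fluorescence read next day. Normalized to 0.29 uM artemisinin and DMSO.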
# [2] = qHTS for Inhibitors of Plasmodium falciparum (HB3) proliferation (AID 504318); further: nearly all actives have a fitted effect of over 60% in size; further: potency means the concentration at half of the fitted maximal effect
# How it was run: as §1
# [3] = biological target: Atrial natriuretic peptide receptor 1 (Homo sapiens) (UniProt P16066); assay: Natriuretic polypeptide receptor (hNpr1) antagonism - Pilot CMLD screen (AID 1347052; calls by dose curve;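 further: HEK293 cells with hNpr1 stimulated by hNppA peptide at 0.1 nM; cGMP level read as GloSensor luciferase luminescence after agonist stimulation; series mostly up to about 9.2 µM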)
# Sequence of Atrial natriuretic peptide receptor 1 (Homo sapiens) (P16066 whole entry, looked up): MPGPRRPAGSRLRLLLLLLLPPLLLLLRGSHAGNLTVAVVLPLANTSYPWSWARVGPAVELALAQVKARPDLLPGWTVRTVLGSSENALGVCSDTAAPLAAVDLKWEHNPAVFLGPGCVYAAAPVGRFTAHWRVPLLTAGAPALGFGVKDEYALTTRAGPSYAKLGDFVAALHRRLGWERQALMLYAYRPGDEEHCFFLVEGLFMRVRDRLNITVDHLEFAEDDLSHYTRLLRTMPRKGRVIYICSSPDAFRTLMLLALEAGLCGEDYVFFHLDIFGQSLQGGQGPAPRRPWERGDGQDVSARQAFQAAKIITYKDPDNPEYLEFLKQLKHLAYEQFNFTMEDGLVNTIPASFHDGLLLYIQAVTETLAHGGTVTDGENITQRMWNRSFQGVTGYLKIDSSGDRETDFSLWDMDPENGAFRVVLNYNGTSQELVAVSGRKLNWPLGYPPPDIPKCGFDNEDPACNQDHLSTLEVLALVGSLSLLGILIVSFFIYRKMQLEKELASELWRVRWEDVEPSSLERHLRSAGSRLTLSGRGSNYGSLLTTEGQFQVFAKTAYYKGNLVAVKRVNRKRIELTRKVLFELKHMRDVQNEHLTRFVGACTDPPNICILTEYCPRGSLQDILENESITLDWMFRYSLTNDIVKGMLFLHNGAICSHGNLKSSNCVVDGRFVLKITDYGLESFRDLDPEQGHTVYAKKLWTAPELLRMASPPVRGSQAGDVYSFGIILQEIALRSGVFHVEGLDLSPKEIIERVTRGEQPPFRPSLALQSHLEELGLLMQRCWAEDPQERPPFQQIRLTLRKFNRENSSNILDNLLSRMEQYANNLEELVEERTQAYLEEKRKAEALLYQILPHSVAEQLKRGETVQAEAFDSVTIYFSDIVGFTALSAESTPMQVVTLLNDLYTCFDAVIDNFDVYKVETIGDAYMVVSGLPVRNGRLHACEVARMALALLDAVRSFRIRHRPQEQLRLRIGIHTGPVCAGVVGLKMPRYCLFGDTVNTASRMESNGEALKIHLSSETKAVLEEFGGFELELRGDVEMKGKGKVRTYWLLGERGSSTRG
# [4] = qHTS for Inhibitors of Plasmodium falciparum (CP250) proliferation (AID 504320)
# How it was run: as §1
# [5] = biological target: Cytochrome P450 2C9 (Homo sapiens) (UniProt P11712); assay: qHTS Assay for Inhibitors and Substrates of Cytochrome P450 2C9 (AID 883); further: potency means the concentration at half of the fitted maximal effect; nearly all actives have a fitted effect of over 60% in size
# Sequence of Cytochrome P450 2C9 (Homo sapiens) (P11712 whole entry, looked up): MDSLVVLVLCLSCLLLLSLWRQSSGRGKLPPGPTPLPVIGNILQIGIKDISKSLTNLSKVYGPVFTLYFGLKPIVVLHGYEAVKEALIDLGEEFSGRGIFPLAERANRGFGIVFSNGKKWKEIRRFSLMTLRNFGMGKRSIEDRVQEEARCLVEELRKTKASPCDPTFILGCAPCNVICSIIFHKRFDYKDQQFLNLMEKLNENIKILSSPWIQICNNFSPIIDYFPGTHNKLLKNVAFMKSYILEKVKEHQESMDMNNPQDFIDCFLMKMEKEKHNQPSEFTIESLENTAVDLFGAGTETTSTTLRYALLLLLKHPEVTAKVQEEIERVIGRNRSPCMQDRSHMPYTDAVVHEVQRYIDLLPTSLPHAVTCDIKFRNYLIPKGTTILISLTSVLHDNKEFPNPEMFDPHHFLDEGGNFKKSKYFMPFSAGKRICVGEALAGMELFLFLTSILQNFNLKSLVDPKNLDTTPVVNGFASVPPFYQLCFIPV
# How it was run: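 Human CYP2C9 (10nM) with Luciferin-H at 100uM (its KM) in 25mM KPO4; compound preincubated 10 min at 37C, then NADPH regeneration for 60 min at 37C. Luciferin read by luminescence after detection reagent; normalized to 57uM sulphaphenazole as full inhibition.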
# [6] = biological target: Cytochrome P450 2C19 (Homo sapiens) (UniProt P33261); assay: qHTS Assay for Inhibitors and Substrates of Cytochrome P450 2C19 (AID 899); further: potency means the concentration at half of the fitted maximal effect; nearly all actives have a fitted effect of over 60% in size
# Sequence of Cytochrome P450 2C19 (Homo sapiens) (P33261 whole entry, looked up): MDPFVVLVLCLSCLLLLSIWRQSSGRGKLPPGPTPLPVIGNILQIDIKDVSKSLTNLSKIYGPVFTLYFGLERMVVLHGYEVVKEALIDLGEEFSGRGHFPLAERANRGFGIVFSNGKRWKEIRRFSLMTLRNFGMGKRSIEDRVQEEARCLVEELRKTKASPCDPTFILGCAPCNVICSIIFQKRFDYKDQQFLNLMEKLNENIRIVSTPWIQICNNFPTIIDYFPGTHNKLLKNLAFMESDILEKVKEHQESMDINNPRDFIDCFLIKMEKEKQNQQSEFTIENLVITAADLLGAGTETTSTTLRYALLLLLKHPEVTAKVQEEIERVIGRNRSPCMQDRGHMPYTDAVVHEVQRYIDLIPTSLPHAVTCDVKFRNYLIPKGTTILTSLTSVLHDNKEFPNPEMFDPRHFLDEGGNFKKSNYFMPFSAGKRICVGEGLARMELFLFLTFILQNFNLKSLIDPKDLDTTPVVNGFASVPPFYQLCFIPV
# How it was run: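 5 nM human CYP2C19 with 10uM Luciferin-H EGE (at KM) in 50mM KPO4, compound preincubated 10 min at 37C, then NADPH regeneration for 60 min at 37C. Luciferin read by luminescence after detection reagent; normalized to 57uM ketoconazole as full inhibition.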
compound,measurement,setting,value
COc1ccccc1C=CC1=CC2(C)CC1(C)C(c1ccccc1OC)CC2=O (configuration not stated),Potency,[1],1.69 µM (active)
same,Potency,[2],1.69 µM (active)
same,Potency,[3],inactive
Cc1ccccc1Nc1oc(-c2ccccc2)nc1C(C)(C)C,Potency,[1],1.9 µM (active)
same,Potency,[2],1.69 µM (active)
same,Potency,[3],inactive
C[C@H]1[C@@H](C(=O)N2CCCC2)CC(=NOCc2ccccc2)C(=NOCc2ccccc2)C[C@H]1c1ccccc1,Potency,[1],0.478 µM (active)
same,Potency,[2],1.69 µM (active)
same,Potency,[4],inactive
same,Potency,[3],inactive
CC(C)(C)Nc1oc(-c2ccccc2)nc1C=Cc1ccccc1,Potency,[1],1.51 µM (active)
same,Potency,[2],1.69 µM (active)
same,Potency,[3],inactive
COC(=O)C1=C(C(=O)OC)[C@@H]2N(Cc3ccccc3)c3ccccc3[C@@]23CCC(=O)N(CCc2ccccn2)C3=N1,Potency,[1],1.51 µM (active)
same,Potency,[3],inactive
COc1ccc(NC2=CC(c3ccccc3)N(c3ccc(OC)cc3)C2=O)cc1 (configuration not stated),Potency,[1],inactive
same,Potency,[2],inactive
same,Potency,[3],inactive
CC(CCN1CCCc2nc(C)c(C)cc21)=NO[C@H](C)c1cn([C@H](CO)Cc2ccccc2)nn1,Potency,[1],1.51 µM (active)
same,Potency,[3],inactive
C[C@@H]1CC[C@H]2C(=O)O[C@H](COc3ccc(C(C)(C)C)cc3)CN2[C@@H]1c1ccc(Br)cc1,Potency,[1],inactive
same,Potency,[2],inactive
same,Potency,[3],inactive
COC(=O)c1c(C(=O)OC)c2c3cc(OC)c(OC)cc3ccn2c1C(=O)OC,Potency,[1],inactive
same,Potency,[2],inactive
same,Potency,[4],inactive
same,Potency,[3],inactive
CCN(CCNC(=O)[C@H]1C=C(OC)C(=O)C[C@H](c2ccccc2)[C@@H]1C)C(C)=O,Potency,[1],inactive
same,Potency,[2],inactive
same,Potency,[4],inactive
same,Potency,[3],inactive
CCCCCCc1cc2cc(OC)c(OC)cc2c2c(C(=O)OC)c(C(=O)OC)c(C(=O)OC)n12,Potency,[1],1.9 µM (active)
same,Potency,[3],inactive
CCCCS(=O)(=O)N1CCc2nc(-c3ccccc3)c3c(c2C1)CO[C@@H](C)C3,Potency,[1],inactive
same,Potency,[2],inactive
same,Potency,[4],inactive
same,Potency,[3],inactive
CCCCn1c(C)cc2c(c1=O)[C@H]1O[C@](CCCCN3C(=O)c4ccccc4C3=O)(Cc3ccccc31)O2,Potency,[1],1.69 µM (active)
same,Potency,[3],inactive
O=C1CCCC=C1[C@@H](O)CCOC(c1ccccc1)(c1ccccc1)c1ccccc1,Potency,[5],0.794 µM (active)
same,Potency,[6],0.251 µM (active)
same,Potency,[1],1.69 µM (active)
same,Potency,[2],1.51 µM (active)
same,Potency,[3],inactive
COC(=O)C1=C(C)N(Cc2ccccc2)C(=NCc2ccc(OC)cc2)NC1c1cccc(F)c1 (configuration not stated),Potency,[2],inactive
same,Potency,[3],inactive
COC(=O)CC1OC1[C@H](C)[C@@H](OC)C(C)C (some centres not stated),Potency,[1],1.69 µM (active)
same,Potency,[4],inactive
same,Potency,[3],inactive
C[C@@H]1CC[C@H]2C(=O)N(Cc3ccc(Cl)cc3)C[C@@H](O)CN2[C@H]1c1cccc(Br)c1,Potency,[1],1.51 µM (active)
same,Potency,[4],inactive
same,Potency,[3],inactive
N#Cc1ccc2c(c1)C[C@]1(CCCCN3C(=O)c4ccccc4C3=O)Oc3c(c(=O)oc4ccc(F)cc34)[C@@H]2O1,Potency,[1],1.51 µM (active)
same,Potency,[4],inactive
same,Potency,[3],inactive
COC(=O)CC1c2ccccc2C=C(C=Cc2ccc3c(c2)OCO3)N1C(=O)OC (configuration not stated),Potency,[2],1.69 µM (active)
same,Potency,[3],inactive
COC(=O)N1C(C=CC=Cc2ccc(OC)cc2)=Cc2ccccc2C1CC(C)=O (configuration not stated),Potency,[1],1.51 µM (active)
same,Potency,[4],inactive
same,Potency,[3],inactive
CCN1C(=NCc2cc(OC)c(OC)c(OC)c2)NC(c2cccc(C(F)(F)F)c2)C(C(=O)OC)=C1C (configuration not stated),Potency,[1],1.9 µM (active)
same,Potency,[4],inactive
same,Potency,[3],inactive
C=CCN=C1N[C@H](c2ccc(Br)cc2)C(C(=O)OC)=C(C)N1Cc1ccccc1,Potency,[2],inactive
same,Potency,[3],inactive
C=CC[C@@H]1C=C[C@H](ON=C(C)CCN2CCc3nc(CC)c(CC)cc3C2)[C@H](CO)O1,Potency,[1],1.69 µM (active)
same,Potency,[4],inactive
same,Potency,[3],inactive
COC(=O)C1=C(C)N(Cc2ccccc2)C(=NCCc2cccnc2)NC1c1ccccc1 (configuration not stated),Potency,[2],inactive
same,Potency,[3],inactive
CCCC[C@]12Cc3cc(C#N)ccc3[C@H](O1)c1c(cc(C)n(Cc3ccccc3)c1=O)O2,Potency,[1],1.69 µM (active)
same,Potency,[4],inactive
same,Potency,[3],inactive
COc1cccc([C@@H]2[C@H](C)C[C@H]3CC(=O)N4[C@H](CC(=O)N32)C[C@@H](C)[C@@H]4c2cccc(OC)c2)c1,Potency,[1],1.51 µM (active)
same,Potency,[4],inactive
same,Potency,[3],inactive
COC(=O)C1=C(C)N(Cc2ccccc2)C(=NCC(C)C)NC1c1cccc(F)c1 (configuration not stated),Potency,[2],inactive
same,Potency,[3],inactive
COC(=O)N[C@H](C(C(=O)OC)=C(C)NCc1ccccc1)c1cccc(C)c1,Potency,[1],inactive
same,Potency,[4],inactive
same,Potency,[3],inactive
COc1ccc(O[C@H]2C=C[C@@H](c3ccccc3)O[C@H]2CON=C(C)CCN2CCCCc3nc(C)c(C)cc32)cc1,Potency,[1],1.51 µM (active)
same,Potency,[4],inactive
same,Potency,[3],inactive
COC(=O)C1=C[C@@]2(c3ccc(OC)cc3[C@@H](OC)[C@@H]2C)[C@@H]2C=C[C@@H]1C2,Potency,[1],inactive
same,Potency,[4],inactive
same,Potency,[3],inactive
